What was measured:
PEG-3 [1] = molecular target: PEG-3 (UniProt Q6IN02); experiment: inhibition of PEG-3 promoter-driven reporter – cell-based, HeLa, luciferase, CREF/GAPDH counter-screen panel, dose response (AID 624167); conditions: CREF/GAPDH counter-screens; HeLa PEG-Prom luciferase reporter, overnight, run 1, dose range 1, at 100 µM (top of the series) unless noted
PEG-3 [2] = molecular target: PEG-3 (UniProt Q6IN02); experiment: as above; conditions: CREF/GAPDH counter-screens; HeLa PEG-Prom luciferase reporter, overnight, run 2, dose range 1, at 100 µM (top of the series) unless noted

PEG-3, sequence (Q6IN02 whole entry, looked up): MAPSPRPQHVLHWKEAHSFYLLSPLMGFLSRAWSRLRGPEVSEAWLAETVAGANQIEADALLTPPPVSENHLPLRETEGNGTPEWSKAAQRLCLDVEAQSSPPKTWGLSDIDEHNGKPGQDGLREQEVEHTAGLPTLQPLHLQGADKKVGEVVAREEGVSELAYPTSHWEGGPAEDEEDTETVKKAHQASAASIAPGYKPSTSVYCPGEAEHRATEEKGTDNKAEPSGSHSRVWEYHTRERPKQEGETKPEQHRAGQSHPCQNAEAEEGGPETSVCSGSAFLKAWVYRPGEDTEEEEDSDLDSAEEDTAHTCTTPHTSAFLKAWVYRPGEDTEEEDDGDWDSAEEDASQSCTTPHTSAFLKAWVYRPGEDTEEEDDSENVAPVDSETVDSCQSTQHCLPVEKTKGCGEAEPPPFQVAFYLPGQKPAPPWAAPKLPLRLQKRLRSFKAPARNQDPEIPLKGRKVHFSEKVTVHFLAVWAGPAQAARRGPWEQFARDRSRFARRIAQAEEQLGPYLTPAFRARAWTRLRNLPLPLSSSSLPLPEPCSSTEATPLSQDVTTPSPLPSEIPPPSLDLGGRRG

SMILES | inhibition (PEG-3 [1]) | inhibition (PEG-3 [2])
COc1ccc(-c2oc3ccc(-c4cc(OC)c(OC)c(OC)c4)cc3c2C#Cc2ccccn2)cc1 | 26.8% | 53.3%
O=C(c1ccoc1)N1CCN(c2cc(-c3ccccc3)nc3cc(-c4ccccc4)nn23)CC1 | 58.2% | 66%
CCCCC(=O)NC(c1ccccc1Cl)c1ccc2cccnc2c1O (stereo unspecified) | 70.2% | 87.3%
COc1ccc(C(O)(CCC(C)C)C(CN2CCOCC2)c2ccccc2)cc1 (stereo unspecified) | 96.5% | 101%
c1ccc(CCCNCCCn2cnc3c(OCc4ccccc4)ncnc32)cc1 | 99.5% | 101%
COc1cccc(NC(=O)Nc2cccc(C(=O)O)c2)c1 | 87% | 81.3%
CC(C)CC(N)c1csc(NC(=O)Nc2ccccc2C(C)C)n1 (stereo unspecified) | 99% | 101%
O=C(O)CN1C(=O)/C(=C\c2ccccc2OCc2ccc(Cl)cc2Cl)SC1=S | 102% | 99.9%

Reference: PubChem BioAssay
